Tests used:
Assay in all cases: log2 ratio of Biotin-Ahx-Ub-VS probe labelling (fragment/DMSO); higher = less target engagement (more negative = stronger competition), active = hit call of the paper (q ≤ 0.05, log2 ratio ≤ -1)
Conditions in all cases: compound concentration: 200 uM; treatment time: 3 h
USP9X = USP9X (UniProt Q93008)
In short: (§1)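 Fragment (200 µM) or vehicle was incubated for 3 h with triplicate HEK293T lysate samples of 495 µg, which were then treated with Biotin-Ahx-Ub-VS at 0.5 µM final for 1 h. Labelled DUBs were enriched on NeutrAvidin, digested with LysC and trypsin, and analysed by diaPASEF LC-MS/MS. Values are average log2 fragment/vehicle ratios from an unpaired t-test on global-median-normalised Spectronaut label-free quantities, using proteins with ≥2 unique peptides.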

UniProt O00487 = biological target: UniProt O00487
UniProt O00487, sequence (O00487 whole entry): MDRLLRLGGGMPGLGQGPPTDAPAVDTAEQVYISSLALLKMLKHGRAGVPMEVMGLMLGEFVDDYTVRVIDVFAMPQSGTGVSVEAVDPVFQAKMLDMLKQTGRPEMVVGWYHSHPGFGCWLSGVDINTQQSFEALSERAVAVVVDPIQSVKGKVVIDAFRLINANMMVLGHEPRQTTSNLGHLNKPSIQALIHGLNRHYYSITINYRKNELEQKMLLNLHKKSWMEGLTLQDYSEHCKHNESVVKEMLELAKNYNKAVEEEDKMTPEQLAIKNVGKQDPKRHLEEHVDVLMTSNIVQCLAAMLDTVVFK
In short: as §1

UniProt O00507 = biological target: UniProt O00507
In short: as §1

UniProt P51784 = biological target: UniProt P51784
UniProt P51784, sequence (P51784 whole entry): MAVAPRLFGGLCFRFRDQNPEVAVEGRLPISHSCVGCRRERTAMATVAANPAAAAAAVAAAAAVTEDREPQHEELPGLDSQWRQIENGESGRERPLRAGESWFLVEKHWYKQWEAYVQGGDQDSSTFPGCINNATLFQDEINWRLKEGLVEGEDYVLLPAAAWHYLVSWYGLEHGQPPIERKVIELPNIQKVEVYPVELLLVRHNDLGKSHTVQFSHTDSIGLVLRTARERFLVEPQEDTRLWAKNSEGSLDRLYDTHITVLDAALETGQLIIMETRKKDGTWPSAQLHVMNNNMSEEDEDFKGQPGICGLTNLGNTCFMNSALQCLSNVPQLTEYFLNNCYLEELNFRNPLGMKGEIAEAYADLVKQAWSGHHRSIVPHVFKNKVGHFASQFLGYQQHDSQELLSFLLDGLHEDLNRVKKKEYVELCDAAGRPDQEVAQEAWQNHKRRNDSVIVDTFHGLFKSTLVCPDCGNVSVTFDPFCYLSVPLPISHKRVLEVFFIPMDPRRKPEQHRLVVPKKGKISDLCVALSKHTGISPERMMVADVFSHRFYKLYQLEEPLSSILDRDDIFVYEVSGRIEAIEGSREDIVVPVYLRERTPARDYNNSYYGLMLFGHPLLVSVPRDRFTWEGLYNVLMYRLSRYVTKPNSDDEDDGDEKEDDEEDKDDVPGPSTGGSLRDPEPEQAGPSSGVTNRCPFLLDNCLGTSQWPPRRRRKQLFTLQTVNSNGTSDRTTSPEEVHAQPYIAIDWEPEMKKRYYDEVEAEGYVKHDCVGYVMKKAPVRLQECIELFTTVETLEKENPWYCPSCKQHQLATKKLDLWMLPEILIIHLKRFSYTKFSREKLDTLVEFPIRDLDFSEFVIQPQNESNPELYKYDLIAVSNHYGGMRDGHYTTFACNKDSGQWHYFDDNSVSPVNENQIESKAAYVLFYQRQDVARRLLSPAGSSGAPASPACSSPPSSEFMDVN
In short: as §1

UniProt Q5T2D3 = biological target: T1, UniProt Q5T2D3
T1 sequence (whole entry): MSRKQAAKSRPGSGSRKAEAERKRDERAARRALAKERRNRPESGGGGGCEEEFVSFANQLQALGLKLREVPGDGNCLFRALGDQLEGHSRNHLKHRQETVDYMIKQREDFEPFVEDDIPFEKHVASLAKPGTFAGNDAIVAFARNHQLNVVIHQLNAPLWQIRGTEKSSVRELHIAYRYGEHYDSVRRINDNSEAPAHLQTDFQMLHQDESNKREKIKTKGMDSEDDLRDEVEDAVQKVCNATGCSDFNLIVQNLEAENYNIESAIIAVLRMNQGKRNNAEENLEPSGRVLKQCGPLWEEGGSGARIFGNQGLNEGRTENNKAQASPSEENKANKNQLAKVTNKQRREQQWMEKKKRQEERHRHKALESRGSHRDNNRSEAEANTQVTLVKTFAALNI
In short: as §1

UniProt Q8TE49 = biological target: T2, UniProt Q8TE49
T2 sequence (whole entry): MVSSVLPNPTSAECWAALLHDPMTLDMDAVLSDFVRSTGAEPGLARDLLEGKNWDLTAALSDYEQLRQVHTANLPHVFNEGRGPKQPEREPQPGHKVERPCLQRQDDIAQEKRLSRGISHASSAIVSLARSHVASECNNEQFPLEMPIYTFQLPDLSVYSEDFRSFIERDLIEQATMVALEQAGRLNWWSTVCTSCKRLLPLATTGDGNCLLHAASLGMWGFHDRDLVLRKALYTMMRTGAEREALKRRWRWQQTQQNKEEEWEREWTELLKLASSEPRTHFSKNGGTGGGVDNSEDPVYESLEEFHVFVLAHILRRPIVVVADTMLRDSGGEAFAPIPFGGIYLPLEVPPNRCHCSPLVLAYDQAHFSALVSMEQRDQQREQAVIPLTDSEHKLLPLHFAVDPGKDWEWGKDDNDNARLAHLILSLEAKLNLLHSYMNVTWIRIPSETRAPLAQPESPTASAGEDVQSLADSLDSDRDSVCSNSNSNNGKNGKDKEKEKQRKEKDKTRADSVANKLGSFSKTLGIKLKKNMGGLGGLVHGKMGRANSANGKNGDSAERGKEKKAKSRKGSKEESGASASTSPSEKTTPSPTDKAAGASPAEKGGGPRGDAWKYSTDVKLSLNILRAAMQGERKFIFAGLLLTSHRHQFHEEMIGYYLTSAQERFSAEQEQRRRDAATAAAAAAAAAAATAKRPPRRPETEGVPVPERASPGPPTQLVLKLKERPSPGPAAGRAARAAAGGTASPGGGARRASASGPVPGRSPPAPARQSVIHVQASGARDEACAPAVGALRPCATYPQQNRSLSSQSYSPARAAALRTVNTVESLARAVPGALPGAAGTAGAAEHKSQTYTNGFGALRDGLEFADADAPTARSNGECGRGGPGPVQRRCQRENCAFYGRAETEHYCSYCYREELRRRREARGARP
In short: as §1

UniProt Q9P2H5 = biological target: T3, UniProt Q9P2H5
T3 sequence (whole entry): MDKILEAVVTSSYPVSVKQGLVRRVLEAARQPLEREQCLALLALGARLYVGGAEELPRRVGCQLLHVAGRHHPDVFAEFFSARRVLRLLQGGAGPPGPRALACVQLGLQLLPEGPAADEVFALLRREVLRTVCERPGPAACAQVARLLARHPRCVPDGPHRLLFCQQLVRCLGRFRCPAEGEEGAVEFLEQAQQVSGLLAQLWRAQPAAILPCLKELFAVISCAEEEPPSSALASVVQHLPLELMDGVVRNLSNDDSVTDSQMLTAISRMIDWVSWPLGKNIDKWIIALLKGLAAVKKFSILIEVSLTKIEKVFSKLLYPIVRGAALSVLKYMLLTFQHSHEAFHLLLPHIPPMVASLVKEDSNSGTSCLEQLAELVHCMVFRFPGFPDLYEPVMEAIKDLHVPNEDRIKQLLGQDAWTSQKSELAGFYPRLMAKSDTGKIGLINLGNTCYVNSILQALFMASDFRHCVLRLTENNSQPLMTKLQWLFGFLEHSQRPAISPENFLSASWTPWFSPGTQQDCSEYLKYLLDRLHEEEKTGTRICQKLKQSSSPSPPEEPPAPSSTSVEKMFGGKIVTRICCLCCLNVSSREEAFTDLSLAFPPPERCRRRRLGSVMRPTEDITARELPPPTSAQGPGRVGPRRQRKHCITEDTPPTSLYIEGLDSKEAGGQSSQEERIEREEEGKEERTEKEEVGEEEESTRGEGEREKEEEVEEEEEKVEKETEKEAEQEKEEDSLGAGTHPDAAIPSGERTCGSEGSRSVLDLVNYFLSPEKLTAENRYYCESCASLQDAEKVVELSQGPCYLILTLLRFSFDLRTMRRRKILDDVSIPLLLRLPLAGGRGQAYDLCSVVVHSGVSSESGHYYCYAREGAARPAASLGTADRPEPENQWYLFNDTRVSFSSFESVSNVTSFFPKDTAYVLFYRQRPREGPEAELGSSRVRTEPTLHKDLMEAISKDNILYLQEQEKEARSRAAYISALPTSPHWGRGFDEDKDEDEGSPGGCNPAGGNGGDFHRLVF
In short: as §1

UniProt Q9UGI0 = biological target: T4, UniProt Q9UGI0
T4 sequence (whole entry): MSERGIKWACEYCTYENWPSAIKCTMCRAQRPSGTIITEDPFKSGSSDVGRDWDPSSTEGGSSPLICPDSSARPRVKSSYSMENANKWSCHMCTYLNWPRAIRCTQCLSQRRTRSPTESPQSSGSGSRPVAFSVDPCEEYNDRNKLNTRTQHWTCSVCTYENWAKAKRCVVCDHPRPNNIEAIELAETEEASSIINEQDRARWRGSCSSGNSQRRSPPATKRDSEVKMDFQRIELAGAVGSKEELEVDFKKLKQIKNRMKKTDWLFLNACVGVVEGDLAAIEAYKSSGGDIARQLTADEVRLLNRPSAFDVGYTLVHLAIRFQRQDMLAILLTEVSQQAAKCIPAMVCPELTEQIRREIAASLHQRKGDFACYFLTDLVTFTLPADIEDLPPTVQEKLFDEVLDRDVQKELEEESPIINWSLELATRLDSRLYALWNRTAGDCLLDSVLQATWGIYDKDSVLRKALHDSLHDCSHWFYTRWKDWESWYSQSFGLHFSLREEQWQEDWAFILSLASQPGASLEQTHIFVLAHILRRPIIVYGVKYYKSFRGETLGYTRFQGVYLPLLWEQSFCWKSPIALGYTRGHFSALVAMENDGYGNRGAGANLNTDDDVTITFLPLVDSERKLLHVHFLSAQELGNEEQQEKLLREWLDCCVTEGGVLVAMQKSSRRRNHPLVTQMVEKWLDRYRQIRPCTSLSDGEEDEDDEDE
In short: as §1

YOD1 = biological target: T5, YOD1 (UniProt Q5VVQ6)
T5 sequence (whole entry): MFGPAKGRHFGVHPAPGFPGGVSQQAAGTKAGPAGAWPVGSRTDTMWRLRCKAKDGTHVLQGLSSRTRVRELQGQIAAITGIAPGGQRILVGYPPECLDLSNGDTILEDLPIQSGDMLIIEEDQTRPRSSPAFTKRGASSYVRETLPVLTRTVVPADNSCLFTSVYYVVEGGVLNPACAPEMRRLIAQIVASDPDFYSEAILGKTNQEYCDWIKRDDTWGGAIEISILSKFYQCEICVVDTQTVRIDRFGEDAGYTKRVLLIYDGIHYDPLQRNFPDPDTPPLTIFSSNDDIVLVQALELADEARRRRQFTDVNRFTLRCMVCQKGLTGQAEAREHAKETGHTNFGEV
In short: as §1

Measured: log2 ratio of Biotin-Ahx-Ub-VS probe labelling

USP9X, sequence (Q93008 whole entry, the tested form may be a part): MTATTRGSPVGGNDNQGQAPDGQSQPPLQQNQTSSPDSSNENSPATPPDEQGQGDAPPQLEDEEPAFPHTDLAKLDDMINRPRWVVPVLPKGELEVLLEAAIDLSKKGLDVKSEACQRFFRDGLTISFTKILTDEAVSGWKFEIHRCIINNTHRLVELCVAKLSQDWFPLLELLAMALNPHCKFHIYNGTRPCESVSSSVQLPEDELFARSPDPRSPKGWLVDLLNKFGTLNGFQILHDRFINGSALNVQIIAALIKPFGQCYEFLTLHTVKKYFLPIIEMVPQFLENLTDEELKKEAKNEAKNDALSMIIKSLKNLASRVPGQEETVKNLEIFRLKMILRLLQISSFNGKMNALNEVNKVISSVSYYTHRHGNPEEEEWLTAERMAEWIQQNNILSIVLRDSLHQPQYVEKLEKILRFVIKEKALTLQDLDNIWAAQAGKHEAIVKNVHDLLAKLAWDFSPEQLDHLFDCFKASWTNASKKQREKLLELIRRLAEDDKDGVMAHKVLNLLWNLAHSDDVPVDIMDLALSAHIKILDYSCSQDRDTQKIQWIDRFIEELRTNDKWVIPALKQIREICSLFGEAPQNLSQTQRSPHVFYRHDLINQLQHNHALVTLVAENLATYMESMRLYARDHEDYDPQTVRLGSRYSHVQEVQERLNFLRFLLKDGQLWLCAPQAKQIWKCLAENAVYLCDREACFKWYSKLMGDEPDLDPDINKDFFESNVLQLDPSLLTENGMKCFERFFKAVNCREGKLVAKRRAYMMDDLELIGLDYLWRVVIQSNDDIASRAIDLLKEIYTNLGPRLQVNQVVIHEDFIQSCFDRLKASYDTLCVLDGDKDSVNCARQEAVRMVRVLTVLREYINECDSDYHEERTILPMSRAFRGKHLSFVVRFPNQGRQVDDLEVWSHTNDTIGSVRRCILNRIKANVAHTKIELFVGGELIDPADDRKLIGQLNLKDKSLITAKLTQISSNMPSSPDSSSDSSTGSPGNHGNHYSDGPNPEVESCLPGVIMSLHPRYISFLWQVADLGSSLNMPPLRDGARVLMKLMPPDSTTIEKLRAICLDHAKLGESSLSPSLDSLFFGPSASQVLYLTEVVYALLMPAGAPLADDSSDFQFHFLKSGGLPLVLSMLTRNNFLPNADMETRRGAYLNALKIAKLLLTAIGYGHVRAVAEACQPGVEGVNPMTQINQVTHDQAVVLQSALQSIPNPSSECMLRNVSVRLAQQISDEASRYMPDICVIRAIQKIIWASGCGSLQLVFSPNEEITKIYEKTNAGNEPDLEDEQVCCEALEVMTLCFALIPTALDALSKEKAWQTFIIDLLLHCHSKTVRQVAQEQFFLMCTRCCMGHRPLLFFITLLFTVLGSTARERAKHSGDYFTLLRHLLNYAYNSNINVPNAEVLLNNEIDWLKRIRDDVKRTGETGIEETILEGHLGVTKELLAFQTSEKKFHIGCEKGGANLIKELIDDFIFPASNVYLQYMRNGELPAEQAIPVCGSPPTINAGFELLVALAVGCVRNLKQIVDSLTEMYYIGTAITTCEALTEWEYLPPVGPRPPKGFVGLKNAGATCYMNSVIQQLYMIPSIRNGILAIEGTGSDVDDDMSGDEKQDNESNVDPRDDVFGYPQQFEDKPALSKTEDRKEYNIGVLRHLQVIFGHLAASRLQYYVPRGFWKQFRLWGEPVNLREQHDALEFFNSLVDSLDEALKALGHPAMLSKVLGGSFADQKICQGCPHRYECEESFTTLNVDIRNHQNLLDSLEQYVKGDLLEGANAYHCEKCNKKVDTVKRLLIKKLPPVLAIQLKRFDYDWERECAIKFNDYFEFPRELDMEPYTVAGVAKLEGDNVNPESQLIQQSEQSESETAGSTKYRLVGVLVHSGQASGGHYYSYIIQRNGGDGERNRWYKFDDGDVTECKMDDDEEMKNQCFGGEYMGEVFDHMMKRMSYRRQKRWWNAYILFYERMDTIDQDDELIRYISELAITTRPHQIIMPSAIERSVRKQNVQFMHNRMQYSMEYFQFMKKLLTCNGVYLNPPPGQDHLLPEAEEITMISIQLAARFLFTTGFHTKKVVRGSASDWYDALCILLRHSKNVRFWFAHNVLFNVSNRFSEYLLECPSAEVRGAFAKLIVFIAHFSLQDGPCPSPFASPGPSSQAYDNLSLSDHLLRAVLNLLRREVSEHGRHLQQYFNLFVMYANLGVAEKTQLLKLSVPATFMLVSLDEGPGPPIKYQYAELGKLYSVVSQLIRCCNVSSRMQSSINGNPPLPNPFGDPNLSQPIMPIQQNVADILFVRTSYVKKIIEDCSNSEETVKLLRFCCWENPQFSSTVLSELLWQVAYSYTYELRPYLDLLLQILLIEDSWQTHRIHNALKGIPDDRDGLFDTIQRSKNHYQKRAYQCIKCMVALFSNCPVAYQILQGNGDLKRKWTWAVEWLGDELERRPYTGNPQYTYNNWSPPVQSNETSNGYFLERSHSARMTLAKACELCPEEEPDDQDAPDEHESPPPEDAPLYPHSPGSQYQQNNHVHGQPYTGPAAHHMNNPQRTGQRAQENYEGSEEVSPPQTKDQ

O=C(CCl)N1CCN(C(=O)Nc2ccccc2)CC1
inactive: USP9X 0.0323 | UniProt O00487 -0.0538 | UniProt O00507 0.452 | UniProt P51784 0.16 | UniProt Q5T2D3 -0.132 | UniProt Q8TE49 -0.337 | UniProt Q9P2H5 -0.158 | UniProt Q9UGI0 0.0377 | YOD1 0.444
